# Statin myotox sup: suppressors of simvastatin-induced myotoxicity in C2C12 myotubes; 0.78% of 330,000 active; rescue of ATP level, % at 7.49 µM; ATP luminescence, 48 h; scaled: DMSO 0, geranylgeraniol control 100;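 active = mean ATP rescue above about 67%, or every replicate alone reaching that limit, limit read from the data, passing the limit was not always enough; inconclusive = no clear call, values can overlap the other calls; inactive = mean under the limit and some replicate under it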;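 note: myotubes were challenged with 10 µM simvastatin during compound exposure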
# LMP1 NFkB inh: Epstein-Barr LMP1 NF-kappaB reporter inhibition | LMP1-induced NF-kappaB luciferase reporter cells, luminescence | 0.69% of 350,000 active | inhibition, % at 12.5 µM | AID 504558; in the data active = inhibition above about 41%; inconclusive = no clear call, values can overlap the other calls
# esBAF inh: SWI/SNF esBAF complex inhibition. reporter increase, % at 12.5 µM. mouse ES cells, Bmi1-luciferase knock-in reporter, 24 h; 100% = twice the neutral-well signal. AID 602393. 2% of 350,000 active; in the data active = activation above about 40%; inconclusive = no clear call, values can overlap the other calls;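 note: a rise in the Bmi1 reporter signal indicates esBAF inhibition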
# Wnt bcat act: activates Wnt/beta-catenin signaling in a reporter cell assay | activator, plate reader | activation, % at 9.35 µM | 1.2% of 300,000 active | AID 743398; in the data active = activation above about 30%, passing the limit was not always enough; inconclusive = no clear call, values can overlap the other calls
# MITF TRPM1 HTS: activators of MITF-driven TRPM1 promoter activity in SK-MEL-5 cells; SK-MEL-5 TRPM1-promoter luciferase, 24 h; % of positive control, neutral wells = 0; activation, % at 12.5 µM; 0.75% of 300,000 active; AID 588334;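 active = mean activation of at least 80% with every replicate also reaching 80%; inconclusive = mean reaches 80% but some replicate falls short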
# MITF TRPM1 inh: inhibitors of MITF-driven TRPM1 promoter in melanoma cells; 0.83% of 330,000 active; SK-MEL-5 TRPM1 promoter luciferase, 24 h; inhibition, % at 12.5 µM; AID 488899;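 active = mean inhibition across replicates of 60% or more, whatever share of single replicates reaches that level; inconclusive = some that reach 60%, reason not given; inactive = mean inhibition across replicates below 60%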
# Numbers stand for hits; – = inactive; ? = inconclusive; · = no result shown. Compounds with a hit are over-represented: about 4% of the library has one in this group of screens.
SMILES,Statin myotox sup,LMP1 NFkB inh,esBAF inh,Wnt bcat act,MITF TRPM1 HTS,MITF TRPM1 inh
Brc1ccccc1OCCN1CCOCC1,–,–,–,–,–,–
CC(C)c1ccc(-c2nnn(CCC(=O)O)n2)cc1,–,45,–,·,–,87
Clc1cccc(-c2nc3c4ccccc4ccn3c2Cc2ccccc2)c1,–,·,–,–,·,·
COc1ccc(-c2cc(C(F)(F)F)nc(S(=O)(=O)CCCC(=O)Nc3cc(C)on3)n2)cc1OC,·,–,·,–,–,–
C[C@@H]1CN([C@@H](C)CO)C(=O)Cc2cc(NS(=O)(=O)c3ccccc3)ccc2O[C@H]1CN(C)Cc1ccc(Cl)c(Cl)c1,–,·,–,·,·,·
Clc1cccc2sc(N3CCCC3)nc12,·,–,·,–,–,–
O=C(Nc1cccc(Cl)c1)c1nc[nH]c1C(=O)NCCCNC(=O)c1[nH]cnc1C(=O)Nc1cccc(Cl)c1,106,–,–,–,–,–
COc1ccc(CNc2nc3c(c(=O)n(Cc4ccc(Br)cc4)c(=O)n3C)n2C)cc1,98,–,–,–,–,–
CN(CC(=O)Nc1ccc(F)c(F)c1F)C(=O)C1CCCN1C(=O)c1cccs1 (stereo not drawn),–,–,–,–,·,·
CN(CCC1CCCCO1)C(=O)CCc1nnc(C2CCCCC2)o1 (stereo not drawn),–,–,55,–,–,–
CC(C)(C)c1ccc(C(=O)NC(=S)N2CCOCC2)cc1,–,–,–,34,104,–
CC1CCC(C(C)C)C(OC(=O)Cn2c(-c3ccccc3)[n+](C)c3ccccc32)C1 (stereo not drawn),·,–,·,–,–,87
Cc1cccc(NC(=O)c2cnn(-c3ccccc3)c2C)c1C,–,–,63,–,·,–
O=C(CSc1nnnn1-c1ccc(Cl)cc1)NC(=O)Nc1ccc2c(c1)OCCO2,–,–,56,38,–,–
CCOc1cc2[nH]c(=O)n(Cc3ccccc3)c(=O)c2cc1OCC,·,–,·,–,·,–
COc1ccc(CN(C)C[C@@H]2Oc3c(NC(=O)c4ccc(-c5nccs5)cc4)cccc3C(=O)N([C@H](C)CO)C[C@@H]2C)cc1,–,·,–,·,·,·
Nc1c(C(=O)CSc2n[nH]c(-c3ccccc3)n2)c(=O)[nH]c(=O)n1C1CC1,–,–,–,–,–,–
CCN(C(=O)c1nn(-c2ccc(OC)cc2)c(=O)c2c1c1ccccc1n2C)c1ccc(OC)cc1,107,–,–,–,–,–
COc1ccccc1-c1cc(C(F)(F)F)nc(S(=O)(=O)CCCC(=O)NC(C)C)n1,·,–,·,·,–,86.1
COc1ccc(/C=C/C(=O)c2c(O)cc(C)oc2=O)c(OC)c1,·,–,64,–,–,–
COc1ccccc1C(=O)O/N=C(\N)c1ccccc1Cl,·,–,·,70,–,–
Cc1ccc(S(=O)(=O)NC(=O)NCc2ccccn2)cc1,·,–,·,–,–,–
CC(OC(=O)CNC(=O)COc1ccccc1)C(=O)N(C)Cc1ccccc1 (stereo not drawn),·,–,·,–,–,–
COc1cc2nc(SCC(=O)NCc3ccco3)n(Cc3ccc(Cl)cc3)c(=O)c2cc1OC,–,–,–,–,–,62
C/C(=N/NS(=O)(=O)c1ccccc1)c1ccc(NC(=O)C2CC2)cc1,–,–,–,–,–,–
SMILES,Statin myotox sup,LMP1 NFkB inh,esBAF inh,Wnt bcat act,MITF TRPM1 HTS,MITF TRPM1 inh
CC(C)n1nc(C(=O)Nc2ccccc2N2CCOCC2)c2ccccc2c1=O,·,–,·,–,–,–
O=C(/C=C/[C@H]1O[C@@H](n2ccc(=O)[nH]c2=O)[C@H](O)[C@@H]1O)NCc1cccc2ccccc12,–,·,–,–,·,·
COc1ccc(OC)c(-c2cc(C(=O)NCCCn3ccnc3)no2)c1,161,–,–,·,–,–
Cc1cccc(C)c1N1CCN(C(=O)Nc2ccc3c(c2)OCCO3)CC1,–,–,–,44.5,·,–
C=CCn1cnc2c(nnn2-c2ccc(C)c(C)c2)c1=O,·,–,·,–,110,–
CCCCCC1CC(CC(=O)O)C(=O)O1 (stereo not drawn),119,–,–,–,–,–
CCOc1ccc2nc(NC(=O)C3CCCO3)sc2c1 (stereo not drawn),–,–,–,–,–,–
CC(C)(CO)NC(=O)c1ccc2nc(Cc3cccc(Cl)c3)oc2c1,–,–,43,–,·,–
Cc1ccc(NCC(=O)c2ccc(C)cc2)cc1,–,–,–,–,84,–
O=c1cc(-c2ccco2)oc2c1ccc1ccccc12,103,–,–,–,–,–
c1csc(-c2csc(-c3cccs3)n2)c1,·,–,53,–,·,–
Nc1ccc(C(=O)N/N=C\c2cc(N=Nc3cccc4ccccc34)ccc2O)cc1,–,60,–,–,·,–
COc1ccccc1NS(=O)(=O)c1cc(NC(=O)c2ccc(Cl)nc2)ccc1Cl,–,–,–,–,–,64.1
COc1ccccc1-c1cc(C(F)(F)F)nc(N2CCCCC2)n1,–,–,–,·,–,–
COC(=O)c1cnc(SCC(=O)c2ccccc2)n1C,–,–,–,32.5,–,–
COc1cccc(/C=N/NC(=O)c2cccc(N3CCCC3=O)c2)c1,–,–,72.7,–,–,–
CN(C)c1ccc2nc3ccc(=O)cc-3sc2c1,–,–,–,–,·,·
CN(C)S(=O)(=O)c1cccc(-c2cn3ccccc3n2)c1,·,–,–,–,–,–
CN(C)c1ccc(/C=N/NS(=O)(=O)c2ccc(Br)cc2)cc1,–,–,–,–,–,–
COc1ccc(OC(C)C(=O)NCC2CCCO2)cc1 (stereo not drawn),–,–,–,–,–,–
O=C(Nc1ccc2nc3n(c(=O)c2c1)CCCC3)c1cccc(F)c1,–,–,45,–,–,–
COc1ccc(CN2C[C@@H](CO)O[C@@H](n3cnc4c(NCc5ccc(F)cc5)ncnc43)C2)cc1,81,·,–,·,·,·
O=C(/C=C/c1ccco1)Oc1cc(Br)cc(/C=N/NC(=O)c2ccccc2O)c1,·,60.5,·,–,–,–
CN(CCCC(=O)NC1CC(C)(C)NC(C)(C)C1)S(=O)(=O)c1ccc([N+](=O)[O-])cc1,·,–,·,–,–,–
Cc1sc2ncnc(SCC(=O)N3CCCCC3)c2c1C,–,–,–,–,–,–
SMILES,Statin myotox sup,LMP1 NFkB inh,esBAF inh,Wnt bcat act,MITF TRPM1 HTS,MITF TRPM1 inh
O=C1CC(c2cccs2)CC(O)=C1C=NCCN1CCNCC1 (stereo not drawn),–,–,–,–,–,–
COc1ccc(C(=O)c2ccc(Cl)c([N+](=O)[O-])c2)cc1,·,–,·,–,–,64.0
CCn1ncc(/C=N\NC(=O)c2csc3ccccc23)c1C,–,–,–,·,·,–
CC(C)c1ccc(NC(=O)c2ccccc2NC(=O)C2CC=CCC2C(=O)O)cc1 (stereo not drawn),–,–,51,–,–,–
COCCNC(=S)NC(=O)c1ccc(C(C)(C)C)cc1,–,–,–,–,87,–
Cc1c(CC(=O)N[C@@H](C)C(=O)O)c(=O)oc2cc3c(cc12)CCC(C)(C)O3,–,–,–,–,–,–
Cc1cc2[nH]c3c4ccccc4nc(C)c3c2cc1C,–,–,–,–,·,86
